Inconclusive results are not listed. A number with no mark means an inactive call. Activity calls are given as the source filed them. Calls follow the shape of the dose curve; as a rule, active = well fitted inhibition curve with a large enough effect; inconclusive = small, poorly fitted or top-dose-only effect; inactive = no such curve, though single readings can be large or run the other way.
% is scaled to controls: 0 for no effect and ±100 for the full control effect; potency is read from the fitted curve at half-maximal effect.

The target of the assay is Retinal dehydrogenase 2 (Homo sapiens) (UniProt O94788). Briefly: qHTS for Inhibitors of the Aldehyde Dehydrogenase Family (ALDH1A2) Confirmation screens (AID 2061314). Also: nearly all actives have a fitted effect of over 65% in size. The conditions noted are these: ALDH1A2 enzyme inhibition qHTS confirmation; series mostly up to 45.9 µM; activity, negative = inhibition: at the top concentration. In general terms: qHTS replaces the single test concentration by a dilution series.
Consider `N#Cc1c(-c2cccc(Cl)c2)no[n+]1[O-]`, for which the Potency was 5.04 µM (active).

Regarding `COc1ccc(C2Oc3ccccc3C(=O)N2Cc2ccccc2)cc1COc1ccc(NC(C)=O)cc1` (stereo not given), the Potency was 7.12 µM (active).

Regarding `COc1ccc(C2=Nn3c(nnc3-c3ccccc3OC)SC2)cc1`, the “activity, negative = inhibition” value is -12.5%.

For the molecule `CNc1oc(-c2c[nH]c3ccccc23)nc1C#N`, the “activity, negative = inhibition” value is -20.1%.

Regarding `CN(C)CCCNC(=O)c1ccc(-c2cnc3c(O)cccc3c2)cc1`, the “activity, negative = inhibition” value is -18%.

As for `COc1ccc(C2Nc3ccccc3C(=O)N2Cc2ccncc2)cc1COc1ccc(NC(C)=O)cc1` (stereo not given), the Potency was 5.04 µM (active).

Take `CCOc1ccc(CCNC(=O)c2cc3c(s2)CCC3)cc1OCC`: the Potency is 14.2 µM (active).

Regarding `c1csc(CNc2ccc(N3CCOCC3)cc2)c1`, the Potency is 22.5 µM (active).

In the case of `O=C(Nc1nc(-c2ccccc2)cs1)c1ccncc1NS(=O)(=O)c1ccc(Cl)cc1`, the Potency was 10.1 µM (active).

Regarding `Nc1ccccc1OC1=NS(=O)(=O)c2ccccc21`, the “activity, negative = inhibition” value is 1.49%.
